Screening data deposited in PubChem BioAssay by several laboratories.
ugtP null kill: growth inhibition of ugtP-null S. aureus, primary screen, RN4220 ugtP deletion, OD600 | 16 h | actives 0.54% (n = 330,000) | growth inhibition, % (concentration not given with the values) | AID 1259309, 2017; in the data active = growth inhibition above about 68%;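 also: plate controls were untreated wells for no effect and antibiotic for full effect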
RN4220 kill: growth inhibition of S. aureus RN4220, primary screen, OD600; 16 h; inhibition, % (no concentration beside the values); actives 0.33% (n = 330,000); AID 1259311, 2017; in the data active = inhibition above about 85%;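 also: plate controls were untreated cells for no effect and reference antibiotic for full effect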
Mtb hypoxia rep: PubChem AID 1159583; M. tuberculosis hypoxia-regulated fluorescent reporter, fluorescence; fluorescence inhibition, % (no concentration beside the values); actives 0.1% (n = 300,000); in the data active = fluorescence inhibition mostly above about 23%, no sharp cut-off; inactive = mostly below about 17%
Mtb bLac sens: beta-lactam sensitization of Mtb H37Rv, H37Rv | M. tuberculosis H37Rv growth with meropenem, percent inhibition | AID 434955, 2010 | actives 0.27% (n = 330,000) | inhibition, % at 25 µM; call rule not given here;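 also: growth measured after seven days incubation then overnight dye step; 0% = bacteria only wells and 100% = bacteria with antibiotic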
Starred values were filed as active, the others as inactive; · = no result shown; ! = not confirmed by another sample. Only some compounds are listed: those with a hit (about 0.61% of all), similar ones and a draw of the others.

SMILES	ugtP null kill	RN4220 kill	Mtb hypoxia rep	Mtb bLac sens
COc1ccc(-c2nc(N3CCCCCC3)sc2C(=O)c2ccccc2)cc1	72.6	0.0	·	10.7
Oc1ccccc1-c1nc2c3ccccc3c3ccccc3c2[nH]1	97.9*	100.4*	3.3	16.2
O=C(OCC(=O)c1c[nH]c2ccccc12)c1ccc([N+](=O)[O-])s1	100.5*	85.4	14.2	99.9
Cc1cc(O)c(C(C)C)cc1N=Nc1ccccc1C(=O)O	2.6	3.5	50.8*	11.1
O=c1c2ccccc2nc(/C=C/c2ccc(O)c(O)c2)n1-c1ccccc1	-20.1	11.1	-3.2	3.9
O=C(CSc1ccccc1Cl)N1CCC(c2nc3ccccc3s2)CC1	97.2*	95.9*	·	92.5
CCN1/C(=C/c2ccc3cc(C)ccc3[n+]2CC)Sc2ccc3sccc3c21	100.5*	100.1*	·	99.6
CCOC(=O)C1=C(C)N=C2c3ccccc3C(=O)C2C1c1ccc(Cl)cc1 (configuration not stated)	45.7	88.1*	1.5	7.8
Cc1ccc(/C(O)=C/C(=O)C(=O)NNC(=O)C(O)(c2ccccc2)c2ccccc2)cc1	60.3	6.8	1.5	-0.6
CCOC(=O)[C@@H]1[C@H]2COc3ccccc3[C@H]2N2C(=O)N(c3ccc(F)cc3)C(=O)[C@]12C	·	·	·	3.7
CC(=NNC(=O)c1ccc(Br)o1)c1ccc(C)o1	-0.3	2.6	10.3	·
CCOc1cc(/C=N\O)cc(Cl)c1OCC	·	·	·	4.8
CCOC(=O)C1C2COc3ccccc3C2N2C(=O)c3cc(C)ccc3NC(=O)[C@@]12C (some centres not stated)	0.2	3.8	-1.0	·
Nc1cc(=O)[nH]c(SCC=Cc2ccccc2)n1	0.3	5.6	8.1	·
CC(C)C[C@@H]1CN=C(N)N1C[C@@H]1CCCN1C[C@@H](C(C)C)N1C[C@@H](Cc2ccccc2)N(CCc2ccc(Cl)c(Cl)c2)C1=N	99.8*	99.4*	10.4	99.5
O=C(NN=Cc1cccnc1)C12CC3CC(CC(C3)C1)C2	1.3	2.1	-1.4	·
CC1(C)S[C@@H]2[C@H](NC(=O)COc3ccccc3)C(=O)N2C1C(=O)OCc1cc2ccccc2n1S(=O)(=O)c1ccccc1 (some centres not stated)	·	·	·	-1.3
Cc1[nH]n2c(=O)cc(C(C)C)nc2c1-c1ccccc1	-4.6	-3.1	1.9	97.7
COc1c(N2CCN(C(=S)NCc3ccccc3)C(C)C2)c(F)cc2c(=O)c(C(=O)O)cn(C3CC3)c12 (configuration not stated)	100.5*	100.3*	·	99.6
CCn1cc(C(=O)O)c(=O)c2cc(F)c(N3CCN(C(=S)NC(=O)c4ccccc4Cl)CC3)cc21	99.6*	99.6*	8.4	97.2
Cc1ccc(Cl)cc1NC(=O)C1CCCN1S(=O)(=O)c1ccc(-c2ccc(=O)[nH]n2)s1 (configuration not stated)	96.6*	96.5*	-9.4	-1.4
COCCNC(=S)NN=C1CC(C)CC(C)(C)C1 (configuration not stated)	6.0	9.7	10.1	·
O=C(NCc1ccccc1)C1=CC(c2ccc(C(F)(F)F)cc2)CC(OCCCCO)O1 (configuration not stated)	8.3	0.4	12.7	·
Cc1ccc(SCC(O)=C(C#N)c2nc3ccccc3s2)cc1	91.9*	96.6*	6.1	·
O=C(C=C(O)c1ccc(Cl)cc1)C(=O)NNC(=O)C(O)(c1ccccc1)c1ccccc1	95.2*	0.2	7.6	·
SMILES	ugtP null kill	RN4220 kill	Mtb hypoxia rep	Mtb bLac sens
COc1cc(-c2nc3ccccn3c2NCc2ccccc2)ccc1SC1CCCCC1	-18.6	3.1	2.6	67.0
CCCOc1c(Br)cc(C=NO)cc1OC	85.8*	-5.2	·	·
NC(N)=NS(=O)(=O)c1ccc(NC(=S)NC(=O)/C=C/c2cccs2)cc1	84.6*	3.4	10.4	3.1
O=C(NN=Cc1ccc(OCc2ccccc2)cc1)c1ccncc1	3.9	6.1	36.5*	·
CCCCCCN(C(=O)CCl)c1ccccc1	18.5	12.0	22.7	99.4
CC(=O)c1nn(-c2ccc(Cl)cc2)cc1C(=O)c1ccc(C)cc1	-1.8	-5.8	46.6*	8.0
NC1=C(Cl)C(=O)c2ccc(S(N)(=O)=O)cc2C1=O	98.0*	98.6*	·	·
CC(O)C1CNCCN1CC1(c2ccccc2)CC1 (configuration not stated)	0.1	2.6	4.7	·
COc1cc(/C=C2\SC(N)=NC2=O)ccc1OCC(=O)Nc1ccc(C)cc1	-7.5	5.8	53.4*	14.5
COc1ccc(CN(C)C(=O)c2cccc(S(=O)(=O)N3CCCc4ccccc43)c2)c(OC)c1OC	0.8	5.7	27.7*	·
CC(NC(=O)c1nc[nH]c1C(=O)NC(C)c1ccccc1)c1ccccc1 (configuration not stated)	-3.6	4.6	5.9	·
COc1cc(C=NO)cc(Br)c1OC	5.7	0.1	0.7	·
FCCCOc1ccc(C=NOCc2ccc(Cl)cc2Cl)cc1	67.3	-4.9	·	·
CCn1c(O)c(C=NN=C2CCCCC2)c2cc(C3=NNC(=O)CC3)ccc21	4.4	2.4	8.2	·
CC(C)(C)c1ccc(C(=O)NC(=S)Nc2ccc(N3CCOCC3)cc2)cc1	-8.0	-7.6	·	32.6
CCOc1ccc(CCNC(=O)c2ccc(CS(=O)Cc3ccc(Cl)cc3)o2)cc1 (configuration not stated)	95.1*	-8.0	1.6	-5.0
COc1ccc(C=NOCc2ccc(Br)cc2)c(OC)c1	86.5*	-1.9	11.4	·
CN(CC(CC1CCCCC1)N(CC(Cc1ccccc1)N(CCc1ccccc1)N=O)N=O)N=O (configuration not stated)	3.4	-0.1	2.1	·
O=C(CSc1nc2ccccc2[nH]1)NN=C/C=C\c1ccccc1[N+](=O)[O-]	96.9*	97.8*	5.9	·
Cc1ccc(-c2cc(-c3ccccc3)cc(-c3ccccc3)[n+]2-c2ccccc2)cc1	97.8*	93.7*	·	100.0
CCn1cc(C(=O)O)c(=O)c2cc(F)c(N3CCN(C(=S)Nc4ccc(OC)cc4)CC3)cc21	79.0	80.4	13.1	98.0
CC1CCCN(c2ccc([N+](=O)[O-])cc2C(=O)c2ccccc2)C1 (configuration not stated)	87.4*	-2.1	11.6	3.2
COc1ccc(C=CC(=O)c2ccc([N+](=O)[O-])o2)cc1OC	100.0*	48.1	·	·
O=C(C[n+]1ccccc1)NN=Cc1ccc(F)cc1	-3.9	4.0	11.8	·
CC[n+]1c(/C=C/c2ccc(N(C)C)cc2)ccc2ccccc21	96.1*	98.2*	10.5	90.4
Nc1nonc1NN=Cc1c(O)ccc2ccccc12	-19.4	-1.8	19.5	·
